# High-throughput results as filed in PubChem.
# HepG2 tox – kills HepG2 cells in TGF-b inhibitor counter-screen. HepG2 CAGA-GFP viability, ATP luminescence, 18 h. Potency, µM (titrated, usually from 46.1 µM), without a hit: at the highest dose activity change, negative = cytotoxicity, hits mostly cytotoxic. 410,000 tested, 0.76% active; note: potency is the fitted concentration of half-maximal effect
#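 HepG2 CAGA-GFP cells (1000/well, DMEM with 1% FBS) received compound, then TGF-beta at 500 pg/mL final, and were incubated 18 hours at 37 degrees C. Viability was read by CellTiter-Glo luminescence. Media-only wells were set as complete cell-killing and DMSO as no toxicity.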
# DT40 TDP1 CPT – DT40-hTDP1 cell growth loss with CPT; 420,000 tested, 12% active; Potency, µM (doses to about 46.2 µM), for the others: top-dose activity change, negative = growth inhibition, most hits filed as inhibitors; chicken DT40 Tdp1-/-;hTDP1 cells + 20 nM CPT, ATP luminescence, 48 h; AID 686979; note: potency is the fitted concentration of half-maximal effect; % is set by controls: 0 for no effect and ±100 for the full control effect; nearly all actives have a fitted effect of over 55% in size
#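 Chicken DT40 Tdp1-/- cells complemented with human TDP1, 400 cells/well, exposed to compounds plus 20 nM camptothecin for at least 48 h at 37 C; viability read as ATP content by CellTiter-Glo luminescence.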
# ASM inhibitor – blocks human secretory acid sphingomyelinase; placental ASM, HMU-PC fluorogenic substrate, 60 min; Potency, µM (top dose mostly 57.5 µM), for inactives: at the highest dose activity change, negative = inhibition, most hits filed as inhibitors; AID 504937; P17405; 340,000 tested, 0.006% active; note: potency is the fitted concentration of half-maximal effect
# Target sequence (P17405 47-631 limits assumed): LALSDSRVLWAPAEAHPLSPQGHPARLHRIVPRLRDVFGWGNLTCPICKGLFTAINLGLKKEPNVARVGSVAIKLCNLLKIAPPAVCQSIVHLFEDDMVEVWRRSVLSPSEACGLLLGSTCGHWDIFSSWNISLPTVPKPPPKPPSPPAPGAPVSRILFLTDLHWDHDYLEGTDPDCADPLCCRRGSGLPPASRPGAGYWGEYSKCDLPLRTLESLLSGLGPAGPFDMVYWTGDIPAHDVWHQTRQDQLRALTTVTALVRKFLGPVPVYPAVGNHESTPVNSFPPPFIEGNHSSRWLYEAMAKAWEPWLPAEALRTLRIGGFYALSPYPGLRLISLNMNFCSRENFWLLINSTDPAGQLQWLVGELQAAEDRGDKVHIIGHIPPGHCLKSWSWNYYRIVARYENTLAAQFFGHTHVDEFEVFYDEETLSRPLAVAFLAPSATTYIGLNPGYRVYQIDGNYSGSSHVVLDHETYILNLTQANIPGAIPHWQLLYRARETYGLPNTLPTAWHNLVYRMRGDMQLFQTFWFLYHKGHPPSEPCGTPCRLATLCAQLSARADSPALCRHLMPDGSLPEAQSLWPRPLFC
#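 Fluorogenic HMU-PC substrate (9 uM final) is turned over by placental ASM in 60 min at 37 C after a 10 min compound preincubation. Reaction ended by alkaline stop (pH 10), with fluorescence read at 386/447 nm.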
# TDP1 cell noCPT – qHTS for Inhibitors of human tyrosyl-DNA phosphodiesterase 1 (TDP1): qHTS in cells in absence of CPT; 420,000 tested, 15% active; DT40 Tdp1-/- hTDP1 cells, no CPT, ATP luminescence, 48 h; Potency, µM (titrated, usually from 46.2 µM), inactives show at the top dose activity change, negative = growth inhibition, hits mostly inhibitors; note: potency is the fitted concentration of half-maximal effect; % is set by controls: 0 for no effect and ±100 for the full control effect; nearly all actives have a fitted effect of over 55% in size
#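 Chicken DT40 Tdp1-/- cells complemented with human TDP1, screened without camptothecin (DMSO vehicle only), 400 cells/well. Compounds pin-transferred, cells incubated at 37 °C for at least 48 hr. Growth read as ATP-dependent luminescence (CellTiter-Glo, 30 min at RT).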
# TGFb SMAD3 inh – inhibitors of TGF-b signaling; 410,000 tested, 1.2% active; AID 588855; Potency, µM (titrated, usually from 46.1 µM), for the others: at the top dose activity, negative = inhibition, actives largely listed as inhibitors; HepG2 CAGA-GFP TGF-b/SMAD3 reporter, GFP fluorescence, 18 h; TGF-beta stimulated, 500 pg/mL final; note: potency is the fitted concentration of half-maximal effect; % is set by controls: 0 for no effect and ±100 for the full control effect; nearly all actives have a fitted effect of over 65% in size
#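 Read-out: total well GFP (ex488/em500-530) summed from mean per-cell fluorescence. Cells: HEPG2 CAGA-GFP, 1% FBS DMEM, 18 h at 37 degrees C with 500 pg/mL final TGF-beta. Unstimulated wells served as the full-inhibition control; stimulated DMSO wells = 0%.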
# IL1B secr inh – blocks inflammasome-driven IL-1 beta release. THP-1 LPS/ATP IL-1B secretion, AlphaLISA, 16 h; stronger effect = lower value. activity change, % at 57.5 µM. 360,000 tested, 4.7% active. AID 743279; in the data active = activity change below about -50%; inconclusive = mostly about -30% to -49%; note: % is set by controls: 0 for no effect and ±100 for the full control effect
#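 THP-1 cells pretreated 1 hr with compounds (up to 57.5 uM final), then stimulated with LPS (250 ng/mL final) plus ATP (1.25 mM final); secreted IL-1B measured by AlphaLISA after 16 hr, decreased signal indicating inhibition.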
# Numbers without * were called inactive; ? = inconclusive; . = not tested or not shown; [ ] = remark or other dose. Shown are actives, neighbours in structure and some others; about 19% of the full set was active somewhere. Unless noted, calls come from the whole dose curve; as a rule, active = well fitted curve in the direction sought with a large enough effect; inconclusive = small, poorly fitted or top-dose-only effect, or another doubt; inactive = no such curve, though single readings can be large; an effect the other way counts as inactive or inconclusive.
SMILES,HepG2 tox,DT40 TDP1 CPT,ASM inhibitor,TDP1 cell noCPT,TGFb SMAD3 inh,IL1B secr inh
CN1C(=O)[C@H]2[C@@H](c3ccc(C(F)(F)F)cc3)N[C@]3(CCCN(Cc4ccc(Br)cc4)C3=O)[C@H]2C1=O,2.1%,14.6µM*,.,16.4µM*,-3.0%,-18.7
COc1cccc(-c2cnc(C(O)c3ccc(C)cc3C)[nH]2)c1 (stereo unspecified),-1.7%,?,.,?,6.2%,9.5
COc1cccc(C(=O)Nc2ccccc2OCc2cc(=O)n3cc(C)ccc3n2)c1,-2.0%,-6.5%,.,?,15.2%,.
Cc1cc(C)c2nc(N3CCC(C(=O)N4CCN(C(=O)c5ccco5)CC4)CC3)sc2c1,-31.8%,?,-18.3%,14.6µM*,?,?
COc1ccccc1/C=C/C(=O)Nc1cccc(S(=O)(=O)NC2=NCCCCC2)c1,-4.5%,?,-2.9%,?,-25.5%,-57.1*
COc1cc(CN2CCNC(=O)C2CC(=O)NCCCC2CCCC2)cc(OC)c1 (stereo unspecified),-9.0%,-4.7%,-2.7%,1.9%,-13.7%,-25.3
Cc1ccccc1NC(=O)CCN1CCN(C/C=C/c2ccccc2)CC1,-40.4%,20.6µM*,-0.3%,?,-19.7%,?
O=C(NCC(=O)N1CCC(Cc2ccccc2)CC1)c1ccccc1F,-30.2%,?,.,20.6µM*,7.3%,?
NC(=O)C1CCN(C2CC(=O)N(Cc3ccc(N4CCCC4=O)cc3)C2=O)CC1 (stereo unspecified),-7.4%,25.9µM*,9.4%,?,-13.4%,3.9
CCOC(=O)c1c(C)nc(C)c(C(=O)OCC)c1-c1cccc([N+](=O)[O-])c1,-25.1%,-27.2%,.,?,-4.5%,-17.8
COc1ccc(-c2oc3ncnc(N)c3c2-c2ccccc2)cc1,-30.2%,-21.5%,-1.4%,?,?,12.8
COc1cc2oc3cc(C#Cc4ccc(N)cc4)ccc3c(=O)c2cc1OC,-28.2%,16.4µM*,81.0%,16.4µM*,?,-60.8*
O=C(c1ccco1)N1CCN(C(=O)c2ccco2)C1=S,-11.1%,2.59µM*,1.1%,5.8µM*,11.2µM*,-99.9*
O=C(NCCc1ccccc1)/C(=C/c1ccco1)c1ccccc1,-10.5%,25.9µM*,1.8%,?,-3.8%,-9.4
O=C(N/N=C/C=C/c1ccco1)c1ccncc1,-16.3%,-45.9%,-1.1%,-26.8%,-0.5%,-20.9
O=C(NNc1ccc(F)cc1F)c1cccs1,.,0.9%,.,-24.5%,.,.
COC(=O)C1=C[C@@H](C(=O)OC)[C@@H]2C3=C(C(=O)[C@@]2(C)NC(=O)c2ccccc2)[C@H](C)C(C(=O)OC)=C(C(=O)OC)[C@@H]3C1,0.5%,0.0%,4.2%,-1.1%,0.6%,3.5
O=C(Cn1c(=O)n(Cc2nc(-c3ccccc3)no2)c(=O)c2ccccc21)Nc1cccc(Cl)c1,2.5%,?,.,?,-16.8%,.
CCC(C)(C)NC(=O)C1CCC(CNS(=O)(=O)c2ccc3c(c2)CC(C)N3C(C)=O)CC1 (stereo unspecified),-11.6%,16.4µM*,.,11.6µM*,-4.3%,.
COc1ccc(OCC(=O)Nc2cccc(-c3nc4ccccc4[nH]3)c2)cc1,-38.4%,14.6µM*,-12.9%,?,-16.5%,?
COc1ccc(CCC(=O)NCCc2ccc(Cl)cc2)cc1,-5.2%,-0.9%,-2.3%,-11.4%,4.3%,-24.4
COC(=O)C1=C(C)NC(C)=C(C(=O)OCCN2CCN(C(c3ccccc3)c3ccccc3)CC2)C1c1cccc([N+](=O)[O-])c1 (stereo unspecified),.,6.68µM*,.,4.73µM*,.,.
Cc1ccccc1NC(=O)CCN1CCN(C)CC1,0.7%,0.7%,2.6%,2.0%,17.3%,4.0
Cc1nn(-c2ccccc2)c2c1C1(C(=O)N(C(C)C)c3ccccc31)C(C#N)=C(N)O2 (stereo unspecified),-3.2%,9.2µM*,-2.0%,16.4µM*,7.9%,1.1
CNc1nc(SCc2ccc(C)cc2)nc2c1CCCC2,-4.2%,-14.6%,-2.8%,?,15.8µM*,-10.1
SMILES,HepG2 tox,DT40 TDP1 CPT,ASM inhibitor,TDP1 cell noCPT,TGFb SMAD3 inh,IL1B secr inh
O=C(OC(c1ccccc1)c1nccc2ccccc12)c1cc([N+](=O)[O-])cc([N+](=O)[O-])c1 (stereo unspecified),-1.0%,14.6µM*,-7.7%,20.6µM*,?,-1.0
CCOc1c(Cl)cc(CNCc2ccncc2)cc1OC,-11.8%,?,4.6%,?,2.6%,29.8
Cc1cc([N+](=O)[O-])ccc1P(=O)(O)c1ccc([N+](=O)[O-])cc1C,3.8%,-0.8%,4.9%,-4.4%,-2.8%,19.3
COc1cc(/C=C2\CCc3ccccc3C2=O)cc(OC)c1OC,19.5%,18.4µM*,-3.1%,16.4µM*,?,-101.2*
O=C(COc1cccc2c1CCNC2=O)Nc1ccc(F)cc1,-1.9%,?,1.7%,-8.8%,1.7%,-10.4
COc1ccc(C(CC(=O)N2CCCC(C)C2)c2c(OC)cc(OC)c3ccc(=O)oc23)cc1 (stereo unspecified),7.9%,?,40.0%,18.4µM*,-1.7%,-6.8
NC[C@@H]1O[C@H](c2ccccc2)Cc2c1ccc(O)c2O,.,6.68µM*,.,9.44µM*,.,.
CC(=O)C1C(=O)C=C(c2ccco2)CC1c1ccccc1 (stereo unspecified),-22.4%,?,-6.2%,18.4µM*,-2.2%,-2.7
CCc1cccc(NC(=O)CCS(=O)(=O)c2ccc(C)cc2)c1,-19.2%,?,.,-24.4%,0.0%,.
CC(SC(=S)N1CCOCC1)C(=O)O (stereo unspecified),-19.9%,6.0%,-0.3%,-1.2%,-2.7%,86.8
O=C(C1CCN(Cc2ccccc2)CC1)N1CCN(C/C=C/c2ccccc2)CC1,-17.2%,?,5.1%,23.1µM*,5.3%,?
Cc1ncc2c(c1CNS(=O)(=O)N(C)C)CCN(C(=O)/C=C/c1ccccc1F)C2,.,12.6%[9.04 µM],.,-12.7%,.,.
O=C(Nn1cnnc1)c1ccc(F)cc1,-1.4%,10.0%,2.1%,13.9%,-2.9%,-5.6
Cc1nc2cc(NCc3cc([N+](=O)[O-])ccc3O)ccc2n1Cc1ccccc1,-2.0%,-29.0%,-12.3%,?,1.6%,16.5
O=C(C[N+]1(CC#Cc2ccccc2)CCCCC1)c1ccccc1,-1.7%,16.4µM*,1.7%,20.6µM*,11.0%,-20.8
Cc1ccc(C)c(N2CCN(C(=O)CCn3c(=O)c4cccn4c4cccnc43)CC2)c1,-2.9%,?,.,20.6µM*,?,.
O=C(NCCCN1CCOCC1)c1cccc(S(=O)(=O)Nc2ccc(F)cc2)c1,-7.1%,-9.8%,7.5%,-1.1%,6.4%,1.2
CC(C)CNC(=O)c1ccc2c(c1)C(=O)N(Cc1ccco1)C2=O,2.3%,2.5%,1.3%,1.8%,-2.9%,30.0
Fc1ccc(COc2cccc(CNCc3ccncc3)c2)cc1,-29.6%,?,1.5%,8.2µM*,-19.8%,-11.4
